# The full ranking holds about 1,100 compounds; the median of “Renilla luciferase signal (cell health) relative to plate median” is about 0.97, and the highest 2% start at about 1.6. The list comes from a sample in which the highest values are over-represented; it also holds similar structures and randomly drawn compounds.
# Tested on: HEK293T (UBE3A T485A transfected, BAR Wnt reporter)
# Test: Renilla luciferase signal (cell health) relative to plate median (fold (linear ratio)); higher = higher Renilla signal
# Conditions: 24 h
# Summary of the method: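 Using Fugene 6, HEK293T cells in white 384-well plates (4500 cells/well; DMEM, 10% FBS, 37°C, 5% CO2) were transfected with a BAR firefly luciferase Wnt reporter, TK-Renilla and an expression plasmid. After four hours, robots dosed the chemicals at 0.01–100 uM, and a Dual-Glo luciferase readout followed 24 h later. Per-plate median-centred firefly/Renilla ratios gave Wnt activity, while per-plate median-centred raw Renilla signals gave cell health. Four biological replicates were averaged.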
Structure (SMILES),Renilla luciferase signal (concentration: 0.1 uM),Renilla luciferase signal (concentration: 1 uM),Renilla luciferase signal (concentration: 10 uM),Renilla luciferase signal (concentration: 100 uM),Renilla luciferase signal (concentration: 0.01 uM)
"Nc1ccc(Nc2ccccc2)cc1 [N-Phenyl-1,4-benzenediamine]",0.905,0.984,0.71,0.204,
CN(Cc1cnc2nc(N)nc(N)c2n1)c1ccc(C(=O)N[C@@H](CCC(=O)O)C(=O)O)cc1 [Methotrexate],0.13,0.0382,0.0865,0.087,
CCOC(=O)C(C)Oc1ccc(Oc2nc3ccc(Cl)cc3o2)cc1 (stereo unspecified) [Fenoxaprop-ethyl],0.851,1.02,1.13,1.78,0.9
CCOC(=O)COc1cc(-n2ncc(C(F)(F)F)c(C)c2=O)c(F)cc1Cl [Flufenpyr-ethyl],0.957,1.07,1.03,1.51,1.2
CN(C)[C@@H]1C(O)=C(C(N)=O)C(=O)[C@@]2(O)C(O)=C3C(=O)c4c(O)cccc4[C@@](C)(O)[C@H]3[C@H](O)[C@@H]12.O.O [Oxytetracycline dihydrate],0.636,0.879,0.861,0.964,0.781
"CC1(C)C(=O)N(Cl)C(=O)N1Cl [1,3-Dichloro-5,5-dimethylhydantoin]",0.99,1.06,1.04,0.988,
"CN(C)CCCN(C)CCCN(C)C [2,6,10-Trimethyl-2,6,10-triazaundecane]",0.932,0.811,0.918,0.932,
COC(=O)CSc1cc(/N=c2\sc(=O)n3n2CCCC3)c(F)cc1Cl [Fluthiacet-methyl],0.995,1.1,1,1.21,1.03
CCN(Cc1c(F)cccc1Cl)c1c([N+](=O)[O-])cc(C(F)(F)F)cc1[N+](=O)[O-] [Flumetralin],0.795,0.84,1,0.766,1.1
CCCCOC(=O)C(C)Oc1ccc(Oc2ccc(C(F)(F)F)cn2)cc1 (stereo unspecified) [Fluazifop-butyl],0.837,1.04,0.984,1.81,1.02
Cc1oc(-c2ccccc2)nc1CCOc1cccc2c1ccn2CCC(=O)O,0.873,0.846,0.748,0.478,
"OCCC(F)(F)C(F)(F)C(F)(F)C(F)(F)C(F)(F)C(F)(F)C(F)(F)C(F)(F)F [1,1,2,2-Tetrahydroperfluoro-1-decanol]",0.4,0.824,0.813,1.27,
O=C(O)c1ccc([N+](=O)[O-])cc1 [4-Nitrobenzoic acid],1.01,0.971,1.08,1.33,
CCOCCOCCOCCO [2-[2-(2-Ethoxyethoxy)ethoxy]ethanol],0.893,0.862,0.833,0.954,
O=C([O-])c1[nH]n(-c2ccc(S(=O)(=O)[O-])cc2)c(=O)c1/N=N/c1ccc(S(=O)(=O)[O-])cc1.[Na+].[Na+].[Na+] [FD&C Yellow 5],1.1,1.15,1.15,0.999,
CSC(=O)c1cccc2nnsc12 [Acibenzolar-S-methyl],1.18,1.05,1.07,1.8,0.985
Cc1occc(=O)c1O [Maltol],0.895,0.982,0.967,1.11,
CCN(CC)C(=O)c1cc(S(=O)(=O)Cc2ccccc2)c(N2CCC(c3ccccc3)CC2)cc1N(CC)CCN(C)C.O=C(O)C(F)(F)F [HMR1171 trifluoroacetate (1:1)],0.802,0.767,0.648,0.249,
CNC(CC(=O)O)C(=O)O (stereo unspecified),1.14,0.949,1.02,1.9,1.02
CC1(C)CC(N=C=O)CC(C)(CN=C=O)C1 (stereo unspecified) [Isophorone diisocyanate],0.927,0.855,0.865,0.953,

Structure (SMILES),Renilla luciferase signal (concentration: 0.1 uM),Renilla luciferase signal (concentration: 1 uM),Renilla luciferase signal (concentration: 10 uM),Renilla luciferase signal (concentration: 100 uM),Renilla luciferase signal (concentration: 0.01 uM)
CC(C(C)N1CC(=O)NC(=O)C1)N1CC(=O)NC(=O)C1 (stereo unspecified),0.674,0.785,0.383,0.396,0.735
C=CCc1ccc(OC)c(OC)c1 [Methyleugenol],0.897,0.832,0.797,0.924,
"Nc1cccc(N)c1 [1,3-Benzenediamine]",1.19,1.05,1.19,1.74,
c1ccc(Nc2ccccc2)cc1 [Diphenylamine],1.05,1.06,1.09,1.82,1.09
CN(C)c1ccc(C(=C2C=CC(=[N+](C)C)C=C2)c2ccc(N(C)C)cc2)cc1.[Cl-] [Gentian Violet],0.155,0.0242,0.0245,0.0226,
COC(=O)c1ccc(C(=O)OC)cc1 [Dimethyl terephthalate],0.95,1.09,1.01,1.36,
CCOCCOCCO [2-(2-Ethoxyethoxy)ethanol],0.939,1.02,0.906,1.17,
O=C1OC(c2ccc(O)cc2)(c2ccc(O)cc2)c2ccccc21 [Phenolphthalein],1.1,1.09,1.15,0.0287,
"CC(C)CC(C)(O)C#CC(C)(O)CC(C)C (stereo unspecified) [2,4,7,9-Tetramethyl-5-decyne-4,7-diol]",0.987,0.919,0.966,0.295,
CC(=O)OC1CC(C)OC(C)O1 (stereo unspecified) [Dimethoxane],1.23,1.1,1.26,1.63,
CCCCOC(=O)c1ccccc1 [Butyl benzoate],0.872,0.958,1.1,1.1,
O=C([O-])c1ccc2c(c1)nc(C(=O)NC1CCN(C3CC3)CC1)n2Cc1cc(-c2ccc(Cl)s2)on1.[Na+],0.987,0.823,0.947,0.531,
CC[C@H](C)C(=O)O[C@H]1C[C@H](O)C=C2C=C[C@H](C)[C@H](CC[C@@H](O)C[C@@H](O)CC(=O)[O-])[C@H]21.[Na+] [Pravastatin sodium],1.01,0.866,1.1,1.15,
CC(=O)c1ccccc1 [Acetophenone],0.867,0.964,0.94,1.11,
CCOC(=O)c1ccc([C@H]2CC[C@H](NC[C@H](O)COc3ccc(O)c(NS(C)(=O)=O)c3)CC2)cc1.Cl,0.973,0.878,0.753,0.0262,
CCOc1ccc2c(c1)C(C)=CC(C)(C)N2 [Ethoxyquin],1,1.01,0.86,0.0339,
CC1(C)NC(=O)N(c2ccc([N+](=O)[O-])c(C(F)(F)F)c2)C1=O [Nilutamide],1.05,1.09,0.995,0.268,
CCc1nc(N)nc(N)c1-c1ccc(Cl)cc1 [Pyrimethamine],1.11,1.06,1.07,0.0813,
CC(C)(O)c1ccc(CNC(=O)c2cccnc2Oc2ccc3nonc3c2)cc1,0.961,0.975,0.999,0.124,

# Reference: the supplement of paper PMC9254222
